According to PubChem BioAssay AID588393 (NMMLSC, 2011):
Activity calls are given as the source filed them.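 The calls were made as follows: active = valid curve fit, half-maximal dose at most 10 µM, and binding change across doses at least 30%; inactive = the rest.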

Tested on: Rab7 GTPase, wild type (Canis lupus familiaris)
Experiment: inhibition of Bodipy-GTP binding to Rab7 – biochemical, dog Rab7, bead multiplex flow cytometry, round 1, Cdc42 probe extension project, SAR follow-up (AID 588393)
Conditions: GST-Rab7 beads, Bodipy-FL-GTP binding, EDTA; series mostly up to 100 µM

outcome, inactive:
COc1ccc(C2CC(c3ccccc3)=NN2c2ccc(S(N)(=O)=O)cc2)cc1 (stereo not drawn), NS(=O)(=O)c1ccc(N2N=C(c3ccccc3)CC2c2ccccc2)cc1 (stereo not drawn), O=C(C#Cc1ccccc1)c1cccc([N+](=O)[O-])c1
